Experimental data from PubChem BioAssay (EPA / NIEHS).
Values joined by “and” are separate entries in the source; they are usually repeats but may differ in a detail not shown here. Identical values can stand only once. Inconclusive results are not listed. Some compounds were tested as several samples or in several runs, with calls that do not always agree. Active and inactive are the calls of the source. Rule for the calls, unless noted: active = hit-call score of the fitted dose curve at least 0.9, where 1 is the maximum; inactive = score below 0.9.

Assays:
[1] = ATG_PBREM_CIS: Attagene CIS-FACTORIAL HepG2 Assay for human Phenobarbital-responsive Enhancer Module (PBREM) (AID 2282955); details: HepG2 PBREM cis-reporter, Attagene multiplexed transcription; actives raise or lower the signal
Outline: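 Endogenous transcription factors in human liver HepG2 cells drive a PBREM cis-element reporter, whose transcript level after 24 h treatment is quantified by RT-PCR with capillary electrophoresis; activity fitted in both directions against DMSO.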

[2] = ATG_PXRE_CIS: Attagene CIS-FACTORIAL HepG2 Assay for human Pregnane X Receptor Element (PXRE) (AID 2282957); details: HepG2 Attagene CIS-FACTORIAL PXRE reporter, mRNA; actives raise or lower the signal
Outline: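 Transiently transfected HepG2 cells were dosed and incubated for 24 h. RNA was then isolated, DNase-treated, reverse-transcribed and reporter sequences amplified. Labeled, HpaI-digested fragments were quantified by capillary electrophoresis against DMSO.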

[3] = ATG_PPRE_CIS: Attagene CIS-FACTORIAL HepG2 Assay for human Peroxisome Proliferator-activated Response Element (PPRE) (AID 2282958); details: HepG2 PPRE cis-element reporter, Attagene transcription factor profiling; actives raise or lower the signal
Outline: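 HepG2, transient MRTU transfection (cis promoter elements, endogenous TFs). 24 h dosing. RNA → oligo(dT) RT → PCR → 6-FAM primer extension → HpaI digest → CE. Bidirectional fit vs DMSO.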

[4] = ATG_RORE_CIS: Attagene CIS-FACTORIAL HepG2 Assay for human RAR-related Orphan Receptor Element (RORE) (AID 2282959); details: HepG2 Attagene cis-factorial RORE reporter, mRNA; actives raise or lower the signal
Outline: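 Transient MRTU transfection of human HepG2 liver cells (FuGene 6); 24 h compound exposure; TriZol RNA, oligo(dT) RT, PCR, FAM labeling, HpaI cut, CE fragment analysis. DMSO = negative control/baseline.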

[5] = target: Transcription factor Sp1 (Homo sapiens) (UniProt P08047); assay: ATG_Sp1_CIS: Attagene CIS-FACTORIAL HepG2 Assay for human Specificity Protein 1 (Sp1) (AID 2282961); details: HepG2 Sp1 cis-reporter transcription, actives raise or lower the signal
Chain of Transcription factor Sp1 (Homo sapiens) (P08047 whole entry, looked up): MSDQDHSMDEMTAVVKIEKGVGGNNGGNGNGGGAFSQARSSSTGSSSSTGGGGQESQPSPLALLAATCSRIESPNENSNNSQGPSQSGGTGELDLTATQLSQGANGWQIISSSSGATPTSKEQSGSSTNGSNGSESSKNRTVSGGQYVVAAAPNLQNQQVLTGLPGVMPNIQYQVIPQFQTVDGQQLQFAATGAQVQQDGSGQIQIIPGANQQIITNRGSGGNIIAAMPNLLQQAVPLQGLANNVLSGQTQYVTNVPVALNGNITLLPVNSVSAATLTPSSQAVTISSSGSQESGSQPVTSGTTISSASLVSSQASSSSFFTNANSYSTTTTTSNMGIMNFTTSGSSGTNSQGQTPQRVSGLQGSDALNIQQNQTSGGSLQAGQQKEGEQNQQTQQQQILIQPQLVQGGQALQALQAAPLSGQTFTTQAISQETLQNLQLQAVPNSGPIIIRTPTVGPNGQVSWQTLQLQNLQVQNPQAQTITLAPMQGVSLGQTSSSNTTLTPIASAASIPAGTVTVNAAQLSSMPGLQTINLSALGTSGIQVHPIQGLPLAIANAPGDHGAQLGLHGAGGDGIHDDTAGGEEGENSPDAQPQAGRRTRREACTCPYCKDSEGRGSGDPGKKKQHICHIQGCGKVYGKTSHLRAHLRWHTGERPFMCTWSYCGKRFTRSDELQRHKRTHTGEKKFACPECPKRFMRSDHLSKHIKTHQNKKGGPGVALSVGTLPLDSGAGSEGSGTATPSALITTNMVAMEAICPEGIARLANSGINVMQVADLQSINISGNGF
Outline: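 Transient MRTU-transfected HepG2, 24 h compound exposure. Total RNA → oligo(dT) RT → PCR of reporter → 6-FAM primer extension → HpaI digest → CE. Endpoint fitted both directions vs DMSO.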

[6] = ATG_SREBP_CIS: Attagene CIS-FACTORIAL HepG2 Assay for human Sterol Regulatory Element Binding (SREBP) (AID 2282962); details: HepG2 Attagene cis-factorial SREBP reporter, mRNA; actives raise or lower the signal
Outline: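 Transfected HepG2 (cis-regulated reporter library, endogenous TFs) → compound 24 h → total RNA → oligo(dT) RT → reporter-specific PCR → FAM primer extension, HpaI cut → CE fluorescence. Fit bidirectional vs DMSO.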

[7] = ATG_TA_CIS: Attagene CIS-FACTORIAL HepG2 Assay for human TA Basal Promoter (AID 2282964); details: HepG2 Attagene CIS-factorial TA basal promoter reporter; actives raise or lower the signal
Outline: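 Transient MRTU transfection of HepG2 preceded 24 h compound exposure. Reporter mRNA levels were then read by RT-PCR with capillary electrophoresis, and this background-control endpoint was fitted bidirectionally to DMSO.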

[8] = ATG_TCF_b_cat_CIS: Attagene CIS-FACTORIAL HepG2 Assay for human T-Cell-Factor with beta-catenin (TCF/b-cat) (AID 2282965); details: HepG2 TCF/beta-catenin cis-reporter transcription, actives raise or lower the signal
Outline: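 HepG2 cells transiently transfected with cis-promoter-driven multiplexed reporter units; reporter mRNA measured 24 h after dosing by RT-PCR, FAM labelling, HpaI digestion and capillary electrophoresis. Bidirectional fitting relative to DMSO baseline.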

[9] = ATG_TAL_CIS: Attagene CIS-FACTORIAL HepG2 Assay for human TAL Basal Promoter (AID 2282966); details: HepG2 Attagene cis-factorial TAL promoter reporter; actives raise or lower the signal;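 note: background control endpoint measuring basal TAL promoter reporter mRNA not a specific factor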
Outline: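 Readout: reporter mRNA, fluorescence by CE. System: HepG2, transient multi-reporter transfection, endogenous TF activity. Exposure: 24 h. Analysis: bidirectional, DMSO-normalized; background control.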

[10] = ATG_TGFb_CIS: Attagene CIS-FACTORIAL HepG2 Assay for human Transforming Growth Factor (TGF) (AID 2282967); details: HepG2 Attagene CIS TGFb reporter, mRNA transcription; actives raise or lower the signal
Outline: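 After a 24-hour incubation with compound, transfected HepG2 cells were lysed for RNA; reporter cDNA was amplified, fluorescently end-labeled and separated by CE. DMSO served as baseline for bidirectional fits.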

[11] = ATG_VDRE_CIS: Attagene CIS-FACTORIAL HepG2 Assay for human Vitamin D Receptor Element (VDRE) (AID 2282968); details: HepG2 VDRE cis-reporter transcription, actives raise or lower the signal
Outline: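 Transiently transfected HepG2 cells carrying cis-regulated reporter transcription units were exposed for 24 h. Reporter mRNA was measured by RT-PCR with fluorescent labelling and capillary electrophoresis, and fitted in both directions against DMSO.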

[12] = target: Nuclear receptor subfamily 1 group I member 3 (Homo sapiens) (UniProt Q14994); assay: ATG_CAR_TRANS: Attagene TRANS-FACTORIAL HepG2 Assay for human Constitutive Androstane Receptor (CAR) (AID 2282969; active = hit-call score of the fitted dose curve at least 0.9, where 1 is the maximum;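 note: activators raise reporter mRNA above DMSO so AC50 marks induction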); details: HepG2 Attagene TRANS-FACTORIAL CAR reporter
Chain of Nuclear receptor subfamily 1 group I member 3 (Homo sapiens) (Q14994 whole entry, looked up, the tested form may be a part): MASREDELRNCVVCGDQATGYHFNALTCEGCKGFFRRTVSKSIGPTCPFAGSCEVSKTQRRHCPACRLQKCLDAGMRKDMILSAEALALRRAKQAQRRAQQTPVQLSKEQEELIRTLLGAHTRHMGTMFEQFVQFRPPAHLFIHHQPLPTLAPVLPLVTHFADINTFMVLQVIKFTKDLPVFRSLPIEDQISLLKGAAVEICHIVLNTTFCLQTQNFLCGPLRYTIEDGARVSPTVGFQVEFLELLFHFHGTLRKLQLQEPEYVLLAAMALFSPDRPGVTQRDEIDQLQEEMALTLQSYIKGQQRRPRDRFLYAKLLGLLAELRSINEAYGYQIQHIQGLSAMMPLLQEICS
Outline: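 HepG2 cells transiently transfected with GAL4-UAS reporter units; TRANS format reads activity of exogenous chimeric NR-Gal4 protein. After 24 h dosing, reporter mRNA quantified by RT-PCR, 6-FAM labelling and capillary electrophoresis; gain of signal fitted against DMSO.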

[13] = target: X-box-binding protein 1 (Homo sapiens) (UniProt P17861); assay: ATG_Xbp1_CIS: Attagene CIS-FACTORIAL HepG2 Assay for human X-box Binding Protein 1 (XBP1) (AID 2282972); details: HepG2 XBP1 cis-element reporter, Attagene multiplex; actives raise or lower the signal
Chain of X-box-binding protein 1 (Homo sapiens) (P17861 whole entry, looked up): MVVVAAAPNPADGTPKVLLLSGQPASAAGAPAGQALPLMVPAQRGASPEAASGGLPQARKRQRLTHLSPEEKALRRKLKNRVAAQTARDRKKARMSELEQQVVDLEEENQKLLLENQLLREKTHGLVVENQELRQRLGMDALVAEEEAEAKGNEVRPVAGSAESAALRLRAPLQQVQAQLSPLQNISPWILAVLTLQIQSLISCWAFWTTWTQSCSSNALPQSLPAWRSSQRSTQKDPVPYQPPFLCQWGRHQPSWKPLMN
Outline: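 HepG2, transient MRTU transfection (cis-promoter driven), 24 h compound exposure. Total RNA → oligo(dT) RT → PCR → 6-FAM labeling → HpaI cut → CE. Bidirectional fit vs DMSO.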

[14] = ATG_M_19_TRANS: Attagene TRANS-FACTORIAL HepG2 Assay for M19 Transcription Factor (Internal Marker) (AID 2282974; active = hit-call score of the fitted dose curve at least 0.9, where 1 is the maximum); details: HepG2 Attagene TRANS-FACTORIAL M19 internal marker reporter
Outline: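 Fluorescence of 6-FAM-labelled reporter cDNA fragments, separated by capillary electrophoresis, served as the readout. These derived from HepG2 cells carrying transfected GAL4-UAS reporter units after 24 h dosing, with DMSO as negative control.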

[15] = ATG_GAL4_TRANS: Attagene TRANS-FACTORIAL HepG2 Assay for GAL4 (Internal Marker) (AID 2282976; active = hit-call score of the fitted dose curve at least 0.9, where 1 is the maximum); details: HepG2 Attagene TRANS GAL4 internal marker reporter
Outline: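 Fluorescence from capillary electrophoresis of labelled RT-PCR products quantifies reporter mRNA induction after 24 h dosing of HepG2 cells carrying transfected GAL4-UAS reporter transcription units. Vehicle DMSO serves as baseline.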

[16] = target: Paired box protein Pax-6 (Homo sapiens) (UniProt P26367); assay: ATG_Pax6_CIS: Attagene CIS-FACTORIAL HepG2 Assay for human Paired Box 6 (PAX6) (AID 2282956); details: HepG2 CIS-FACTORIAL PAX6 reporter transcription, RNA readout; actives raise or lower the signal
Chain of Paired box protein Pax-6 (Homo sapiens) (P26367 whole entry, looked up): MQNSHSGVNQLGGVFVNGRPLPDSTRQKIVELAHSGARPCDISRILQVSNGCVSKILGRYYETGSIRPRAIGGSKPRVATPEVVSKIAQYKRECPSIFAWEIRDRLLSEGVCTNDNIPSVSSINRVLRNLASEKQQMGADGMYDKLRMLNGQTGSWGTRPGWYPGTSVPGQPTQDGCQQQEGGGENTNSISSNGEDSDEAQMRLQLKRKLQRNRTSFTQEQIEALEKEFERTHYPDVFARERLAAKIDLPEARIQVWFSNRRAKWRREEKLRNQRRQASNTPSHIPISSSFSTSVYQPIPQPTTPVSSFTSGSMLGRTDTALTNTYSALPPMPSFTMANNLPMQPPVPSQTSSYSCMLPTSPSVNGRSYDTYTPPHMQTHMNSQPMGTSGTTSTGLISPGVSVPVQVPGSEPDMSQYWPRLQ
Outline: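 Transient MRTU transfection of HepG2 → compound exposure 24 h → TriZol RNA, oligo(dT) RT → PCR, 6-FAM primer extension, HpaI cut → capillary electrophoresis; activity fitted both directions against DMSO.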

[17] = target: Glucocorticoid receptor (Homo sapiens) (UniProt P04150); assay: ATG_GR_TRANS: Attagene TRANS-FACTORIAL HepG2 Assay for human Glucocorticoid Receptor (GR) (AID 2282978; active = hit-call score of the fitted dose curve at least 0.9, where 1 is the maximum;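 note: activators score as hits since higher reporter transcript over DMSO is fitted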); details: HepG2 Attagene TRANS GR reporter, mRNA transcription
Chain of Glucocorticoid receptor (Homo sapiens) (P04150 whole entry, looked up, the tested form may be a part): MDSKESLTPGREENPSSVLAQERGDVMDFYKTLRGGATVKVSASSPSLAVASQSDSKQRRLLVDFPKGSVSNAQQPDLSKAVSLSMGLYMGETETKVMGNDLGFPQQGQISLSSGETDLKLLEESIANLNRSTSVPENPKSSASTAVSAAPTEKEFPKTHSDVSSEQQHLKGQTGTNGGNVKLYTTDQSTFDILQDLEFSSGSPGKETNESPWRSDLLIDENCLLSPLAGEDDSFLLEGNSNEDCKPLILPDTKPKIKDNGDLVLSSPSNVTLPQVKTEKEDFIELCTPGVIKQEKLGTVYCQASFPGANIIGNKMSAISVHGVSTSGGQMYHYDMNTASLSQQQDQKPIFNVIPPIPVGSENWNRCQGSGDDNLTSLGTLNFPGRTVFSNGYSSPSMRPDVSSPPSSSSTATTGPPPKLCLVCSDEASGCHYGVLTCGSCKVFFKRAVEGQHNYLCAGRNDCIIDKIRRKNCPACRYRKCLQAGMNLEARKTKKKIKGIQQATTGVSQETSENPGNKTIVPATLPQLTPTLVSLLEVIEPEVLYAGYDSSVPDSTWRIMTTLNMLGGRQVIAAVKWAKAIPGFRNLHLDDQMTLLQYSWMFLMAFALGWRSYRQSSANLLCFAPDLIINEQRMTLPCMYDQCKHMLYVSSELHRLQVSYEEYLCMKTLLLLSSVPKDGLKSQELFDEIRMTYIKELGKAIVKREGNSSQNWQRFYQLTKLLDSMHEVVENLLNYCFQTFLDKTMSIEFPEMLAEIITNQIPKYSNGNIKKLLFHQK
Outline: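 Fluorescent capillary-electrophoresis quantitation of reporter mRNA is the readout, taken 24 h after dosing human HepG2 cells carrying transiently transfected GAL4-UAS reporter units activated by chimeric NR-GAL4 fusions; activity scored as induction over DMSO.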

[18] = ATG_Sox_CIS: Attagene CIS-FACTORIAL HepG2 Assay for human SRY-box transcription factor (SOX) (AID 2282960); details: HepG2 Attagene cis-factorial SOX reporter, mRNA; actives raise or lower the signal
Outline: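 Endogenous factor activity in human liver HepG2 cells carrying transfected cis-regulated reporter units. RNA taken 24 h post-dose, reverse-transcribed, PCR-amplified and sized by capillary electrophoresis. Gain or loss of signal fitted relative to DMSO.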

[19] = target: Estrogen receptor (Homo sapiens) (UniProt P03372); assay: ATG_ERa_TRANS: Attagene TRANS-FACTORIAL HepG2 Assay for human Estrogen Receptor alpha (ERa) (AID 2282970; active = hit-call score of the fitted dose curve at least 0.9, where 1 is the maximum); details: HepG2 Attagene TRANS ERa GAL4 reporter, mRNA
Chain of Estrogen receptor (Homo sapiens) (P03372 whole entry, looked up, the tested form may be a part): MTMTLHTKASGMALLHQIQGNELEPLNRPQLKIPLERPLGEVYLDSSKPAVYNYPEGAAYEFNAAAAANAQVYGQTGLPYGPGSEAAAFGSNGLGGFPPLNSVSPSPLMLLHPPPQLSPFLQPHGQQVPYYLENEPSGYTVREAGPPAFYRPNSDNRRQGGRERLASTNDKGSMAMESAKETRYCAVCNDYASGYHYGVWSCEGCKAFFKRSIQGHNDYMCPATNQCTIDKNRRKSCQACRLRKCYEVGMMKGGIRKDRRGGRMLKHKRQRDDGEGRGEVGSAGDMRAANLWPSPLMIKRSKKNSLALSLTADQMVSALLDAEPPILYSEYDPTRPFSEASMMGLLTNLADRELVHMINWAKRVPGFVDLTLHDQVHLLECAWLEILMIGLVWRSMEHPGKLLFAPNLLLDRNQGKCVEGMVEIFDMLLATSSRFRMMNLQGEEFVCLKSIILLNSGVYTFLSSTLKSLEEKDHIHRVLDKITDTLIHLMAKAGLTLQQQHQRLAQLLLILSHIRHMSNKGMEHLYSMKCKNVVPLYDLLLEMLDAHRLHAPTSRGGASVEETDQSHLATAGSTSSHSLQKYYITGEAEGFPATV
Outline: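 Transactivation via ERa-Gal4 chimera in HepG2; 24 hour incubation; reporter mRNA detected by fluorescence RT-PCR and capillary electrophoresis.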

[20] = target: Signal transducer and activator of transcription 3 (Homo sapiens) (UniProt P40763); assay: ATG_STAT3_CIS: Attagene CIS-FACTORIAL HepG2 Assay for human Signal Transducer and Activator of Transcription 3 (STAT3) (AID 2282963); details: HepG2, Attagene cis-factorial STAT3 reporter transcription; actives raise or lower the signal
Chain of Signal transducer and activator of transcription 3 (Homo sapiens) (P40763 whole entry, looked up): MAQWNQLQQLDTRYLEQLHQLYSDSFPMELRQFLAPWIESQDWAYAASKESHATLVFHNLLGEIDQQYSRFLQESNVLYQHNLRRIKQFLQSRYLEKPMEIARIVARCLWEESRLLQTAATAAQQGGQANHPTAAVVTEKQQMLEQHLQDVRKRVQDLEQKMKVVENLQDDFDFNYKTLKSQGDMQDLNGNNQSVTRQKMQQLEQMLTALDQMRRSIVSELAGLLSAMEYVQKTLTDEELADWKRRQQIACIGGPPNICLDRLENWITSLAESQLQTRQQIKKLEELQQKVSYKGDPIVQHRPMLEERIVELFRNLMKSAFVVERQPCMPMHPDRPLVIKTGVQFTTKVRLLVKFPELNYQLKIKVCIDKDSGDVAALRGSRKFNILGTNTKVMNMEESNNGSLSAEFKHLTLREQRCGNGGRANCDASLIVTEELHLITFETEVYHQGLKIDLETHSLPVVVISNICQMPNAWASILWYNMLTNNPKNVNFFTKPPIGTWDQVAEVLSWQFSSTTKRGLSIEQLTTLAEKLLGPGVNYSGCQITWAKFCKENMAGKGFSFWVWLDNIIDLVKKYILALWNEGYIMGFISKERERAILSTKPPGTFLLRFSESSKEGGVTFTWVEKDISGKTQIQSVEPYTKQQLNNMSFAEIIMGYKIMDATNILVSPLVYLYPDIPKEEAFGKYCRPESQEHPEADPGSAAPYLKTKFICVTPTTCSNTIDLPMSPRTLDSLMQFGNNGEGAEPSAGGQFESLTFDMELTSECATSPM
Outline: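 HepG2 cells transiently transfected with multiple cis-element-driven reporter units report endogenous transcription factor activity. After 24 h compound exposure, reporter mRNA is measured by RT-PCR, 6-FAM labelling, HpaI digestion and capillary electrophoresis. Fitted bidirectionally versus DMSO.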

Measured: AC50

N#Cc1nn(-c2c(Cl)cc(C(F)(F)F)cc2Cl)c(N)c1S(=O)C(F)(F)F (stereo not drawn)
active: [1] 19.4 µM | [2] 2.37 µM and 44.9 µM | [3] 22.8 µM | [11] 15.4 µM | [13] 15.3 µM
inactive: [1] | [3] | [4] | [5] | [6] | [7] | [8] | [9] | [10] | [11] | [12] | [13] | [14] | [15]

COC(=O)N(OC)c1ccccc1COc1ccn(-c2ccc(Cl)cc2)n1
active: [1] 1.67 µM | [2] 1.28 µM | [3] 0.343 µM | [4] 2.2 µM | [11] 1.35 µM
not listed: [14] | [18] | [19] | [20]
inactive: all other assays above

CCOP(=S)(OCC)SCn1c(=O)oc2cc(Cl)ccc21
active: [1] 7.17 µM | [2] 2.21 µM | [11] 13.8 µM
not listed: [3] | [19] | [20]
inactive: all other assays above

CCNc1nc(Cl)nc(NCC)n1
active: [2] 32.7 µM
not listed: [3] | [15] | [19] | [20]
inactive: all other assays above

COC(=O)c1ccccc1C(=O)OC
active: [2] 32.8 µM
not listed: [3] | [15] | [20]
inactive: all other assays above

CC(C)Oc1cc(-n2nc(C(C)(C)C)oc2=O)c(Cl)cc1Cl
active: [1] 0.427 µM | [2] 0.284 µM | [11] 0.667 µM
not listed: [18] | [19]
inactive: all other assays above
